Inhibition data for two molecules are collected here from PubChem BioAssay AID602283 (Johns Hopkins Ion Channel Center, 2012).

About 940 (85%) of roughly 1,100 compounds were called active.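 The calls were made as follows: active = inhibition exceeding 3 SD of buffer-only control wells (cut at about 26% in these data); inactive = the rest.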 So high a share suggests a set chosen from earlier hits. The list is a sample of the results.

The nature of this test: carbachol calcium response changes in non-induced cells, primary screen, counter-screen for RGS4 activator project, cell-based, HEK293 M3R, non-induced RGS4, Fluo-4 calcium (AID 602283).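 Also: percent drop in integrated peak-minus-baseline over baseline Fluo4 ratio after carbachol.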 As to conditions: HEK293 M3R non-induced RGS4, Fluo4 calcium flux; at 10 µM; hits give high values; after carbachol challenge at its EC90.
Take `C=CC12CN(C)[C@@H]3C4CO[C@H](C[C@H]41)[C@]1(C(=O)Nc4ccccc41)[C@@H]32` (some centres not stated): the inhibition is 83.8% (active). As to `CC(C)Oc1cccc(C(=O)C2CCCN(C3CCOCC3)C2)c1` (configuration not stated), the inhibition is 83.8% (active).
